# The supplement of paper PMC4466140
# Assays:
# Assay in all cases: SPOT peptide array binding signal intensity (averaged, normalized) (arbitrary units (background-subtracted, floor 0; scale differs between SH3 domains)); higher = stronger binding of the SH3 domain to the peptide
# [1] = target: SpBzz1-D2
# Procedure, shortened: (§1)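 SH3 domains from four yeast species were expressed as GST fusions in E. coli BL21(DE3) and purified on glutathione Sepharose. Each was incubated at 10 μg/ml overnight at 4°C in TBS-based blocking buffer on cellulose membranes bearing synthetic 15-mer peptides, in which serines replaced cysteines. Bound protein was detected with anti-GST antibody, an HRP anti-mouse secondary and luminol, then imaged and quantified with Genespotter. The binding signal is the normalized, background-subtracted spot intensity averaged over replicates, in arbitrary units that are not the same from one domain to another.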
# [2] = target: SpCyk3
# Procedure, shortened: as §1
# [3] = target: SpHof1
# Procedure, shortened: as §1
# [4] = target: SpHof1-2
# Procedure, shortened: as §1
# [5] = target: SpHof1-3
# Procedure, shortened: as §1
# [6] = target: SpHse1
# Procedure, shortened: as §1
# [7] = target: SpLsb1
# Procedure, shortened: as §1
# [8] = target: SpLsb4
# Procedure, shortened: as §1
# [9] = target: SpMyo1
# Procedure, shortened: as §1
# [10] = target: SpNbp2
# Procedure, shortened: as §1
# [11] = target: SpPex13
# Procedure, shortened: as §1
# [12] = target: SpRvs167
# Procedure, shortened: as §1
# [13] = target: SpSla1-D1-D2
# Procedure, shortened: as §1
# [14] = target: SpSla1-D3
# Procedure, shortened: as §1
# [15] = target: AgAbp1
# Procedure, shortened: as §1
# [16] = target: AgBbc1
# Procedure, shortened: as §1
# [17] = target: AgBem1-D1
# Procedure, shortened: as §1
# [18] = target: AgBzz1-D1
# Procedure, shortened: as §1
# [19] = target: AgBzz1-D2
# Procedure, shortened: as §1
# [20] = target: AgCyk3
# Procedure, shortened: as §1
# [21] = target: AgFus1
# Procedure, shortened: as §1
# [22] = target: AgHof1
# Procedure, shortened: as §1
# [23] = target: AgHse1
# Procedure, shortened: as §1
# [24] = target: AgLsb1
# Procedure, shortened: as §1
# [25] = target: AgLsb4
# Procedure, shortened: as §1
# [26] = target: AgMyo5
# Procedure, shortened: as §1
# [27] = target: AgNbp2
# Procedure, shortened: as §1
# [28] = target: AgRvs167
# Procedure, shortened: as §1
# [29] = target: AgSho1
# Procedure, shortened: as §1
# [30] = target: AgSla1-D1-D2
# Procedure, shortened: as §1
# [31] = target: AgSla1-D3
# Procedure, shortened: as §1
# [32] = target: CaAbp1-D1
# Procedure, shortened: as §1
# [33] = target: CaAbp1-D2
# Procedure, shortened: as §1
# [34] = target: CaBbc1
# Procedure, shortened: as §1
# [35] = target: CaBem1-D1
# Procedure, shortened: as §1
# [36] = target: CaBzz1-D1
# Procedure, shortened: as §1
# [37] = target: CaBzz1-D2
# Procedure, shortened: as §1
# [38] = target: CaCyk3
# Procedure, shortened: as §1
# [39] = target: CaFus1
# Procedure, shortened: as §1
# [40] = target: CaHof1
# Procedure, shortened: as §1
# [41] = target: CaHse1
# Procedure, shortened: as §1
# [42] = target: CaLsb1
# Procedure, shortened: as §1
# [43] = target: CaLsb4
# Procedure, shortened: as §1
# [44] = target: CaMyo5
# Procedure, shortened: as §1
# [45] = target: CaNbp2
# Procedure, shortened: as §1
# [46] = target: CaRvs167
# Procedure, shortened: as §1
# [47] = target: CaRvs167-3
# Procedure, shortened: as §1
# [48] = target: CaSho1
# Procedure, shortened: as §1
# [49] = target: CaSla1-D1-D2
# Procedure, shortened: as §1
# [50] = target: CaSla1-D3
# Procedure, shortened: as §1
# [51] = target: ScAbp1
# Procedure, shortened: as §1
# [52] = target: ScBbc1
# Procedure, shortened: as §1
# [53] = target: ScBem1-D1
# Procedure, shortened: as §1
# [54] = target: ScBzz1-D1
# Procedure, shortened: as §1
# [55] = target: ScBzz1-D2
# Procedure, shortened: as §1
# [56] = target: ScCyk3
# Procedure, shortened: as §1
# [57] = target: ScFus1
# Procedure, shortened: as §1
# [58] = target: ScHof1
# Procedure, shortened: as §1
# [59] = target: ScHse1
# Procedure, shortened: as §1
# [60] = target: ScLsb1
# Procedure, shortened: as §1
# [61] = target: ScLsb2
# Procedure, shortened: as §1
# [62] = target: ScLsb3
# Procedure, shortened: as §1
# [63] = target: ScLsb4
# Procedure, shortened: as §1
# [64] = target: ScMyo3
# Procedure, shortened: as §1
# [65] = target: ScMyo5
# Procedure, shortened: as §1
# [66] = target: ScNbp2
# Procedure, shortened: as §1
# [67] = target: ScPex13
# Procedure, shortened: as §1
# [68] = target: ScRvs167
# Procedure, shortened: as §1
# [69] = target: ScSho1
# Procedure, shortened: as §1
# [70] = target: ScSla1-D1-D2
# Procedure, shortened: as §1
# [71] = target: ScSla1-D3
# Procedure, shortened: as §1
# [72] = target: SpAbp1-D1
# Procedure, shortened: as §1
# [73] = target: SpBbc1
# Procedure, shortened: as §1
# [74] = target: SpBzz1-D1
# Procedure, shortened: as §1
binder,measurement,setting,value
SSSSTPPTLPPRRIE,SPOT peptide array binding signal intensity,[1],≤ 0
same,SPOT peptide array binding signal intensity,[2],4
same,SPOT peptide array binding signal intensity,[3],4.5
same,SPOT peptide array binding signal intensity,[4],12.2
same,SPOT peptide array binding signal intensity,[5],10
same,SPOT peptide array binding signal intensity,[6],16
same,SPOT peptide array binding signal intensity,[7],3060
same,SPOT peptide array binding signal intensity,[8],6340
same,SPOT peptide array binding signal intensity,[9],594
same,SPOT peptide array binding signal intensity,[10],≤ 0
same,SPOT peptide array binding signal intensity,[11],4
same,SPOT peptide array binding signal intensity,[12],3420
same,SPOT peptide array binding signal intensity,[13],≤ 0
same,SPOT peptide array binding signal intensity,[14],≤ 0
ERPKRRAPPPVPKKP,SPOT peptide array binding signal intensity,[15],1360
same,SPOT peptide array binding signal intensity,[16],936
same,SPOT peptide array binding signal intensity,[17],86.5
same,SPOT peptide array binding signal intensity,[18],1350
same,SPOT peptide array binding signal intensity,[19],1190
same,SPOT peptide array binding signal intensity,[20],2
same,SPOT peptide array binding signal intensity,[21],3.5
same,SPOT peptide array binding signal intensity,[22],124
same,SPOT peptide array binding signal intensity,[23],22
same,SPOT peptide array binding signal intensity,[24],62.5
same,SPOT peptide array binding signal intensity,[25],25
same,SPOT peptide array binding signal intensity,[26],359
same,SPOT peptide array binding signal intensity,[27],292
same,SPOT peptide array binding signal intensity,[28],1.83
same,SPOT peptide array binding signal intensity,[29],83
same,SPOT peptide array binding signal intensity,[30],7
same,SPOT peptide array binding signal intensity,[31],140
same,SPOT peptide array binding signal intensity,[32],1770
same,SPOT peptide array binding signal intensity,[33],1480
same,SPOT peptide array binding signal intensity,[34],1090
same,SPOT peptide array binding signal intensity,[35],42.5
same,SPOT peptide array binding signal intensity,[36],6780
same,SPOT peptide array binding signal intensity,[37],3000
same,SPOT peptide array binding signal intensity,[38],29
same,SPOT peptide array binding signal intensity,[39],30
same,SPOT peptide array binding signal intensity,[40],0.5
same,SPOT peptide array binding signal intensity,[41],24.8
same,SPOT peptide array binding signal intensity,[42],≤ 0
same,SPOT peptide array binding signal intensity,[43],243
same,SPOT peptide array binding signal intensity,[44],4.5
same,SPOT peptide array binding signal intensity,[45],814
same,SPOT peptide array binding signal intensity,[46],16.7
same,SPOT peptide array binding signal intensity,[47],0.75
same,SPOT peptide array binding signal intensity,[48],6
same,SPOT peptide array binding signal intensity,[49],2360
same,SPOT peptide array binding signal intensity,[50],698
same,SPOT peptide array binding signal intensity,[51],2010
same,SPOT peptide array binding signal intensity,[52],460
same,SPOT peptide array binding signal intensity,[53],4
same,SPOT peptide array binding signal intensity,[54],2120
same,SPOT peptide array binding signal intensity,[55],66
same,SPOT peptide array binding signal intensity,[56],2.5
same,SPOT peptide array binding signal intensity,[57],6
same,SPOT peptide array binding signal intensity,[58],≤ 0
same,SPOT peptide array binding signal intensity,[59],≤ 0
same,SPOT peptide array binding signal intensity,[60],101
same,SPOT peptide array binding signal intensity,[61],70
same,SPOT peptide array binding signal intensity,[62],608
same,SPOT peptide array binding signal intensity,[63],10
same,SPOT peptide array binding signal intensity,[64],1180
same,SPOT peptide array binding signal intensity,[65],959
same,SPOT peptide array binding signal intensity,[66],577
same,SPOT peptide array binding signal intensity,[67],257
same,SPOT peptide array binding signal intensity,[68],151
same,SPOT peptide array binding signal intensity,[69],166
same,SPOT peptide array binding signal intensity,[70],1960
same,SPOT peptide array binding signal intensity,[71],691
same,SPOT peptide array binding signal intensity,[72],280
same,SPOT peptide array binding signal intensity,[73],76
same,SPOT peptide array binding signal intensity,[74],1460
same,SPOT peptide array binding signal intensity,[1],40.2
same,SPOT peptide array binding signal intensity,[2],1
same,SPOT peptide array binding signal intensity,[3],112
same,SPOT peptide array binding signal intensity,[4],12
same,SPOT peptide array binding signal intensity,[5],122
same,SPOT peptide array binding signal intensity,[6],43.2
same,SPOT peptide array binding signal intensity,[7],302
same,SPOT peptide array binding signal intensity,[8],489
same,SPOT peptide array binding signal intensity,[9],1100
same,SPOT peptide array binding signal intensity,[10],10
same,SPOT peptide array binding signal intensity,[11],15
same,SPOT peptide array binding signal intensity,[12],175
same,SPOT peptide array binding signal intensity,[13],215
same,SPOT peptide array binding signal intensity,[14],≤ 0
